Compounds without any hit were thinned out: in the full panel of roughly 83,000, 20% have a hit.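 Cell lines were cultured in 96-well plates, exposed to a single compound concentration, and assessed for percent growth 48 hours later.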 Unmarked numbers belong to inactive results. Active and inactive are the calls of the source. Rule for the calls: active = growth percent below 10; inactive = the rest.

The record followed here is PubChem BioAssay (NCI).

One experiment concerns SK-OV-3 ovarian. Nature of the experiment: NCI-60 one-dose screen, 48 h (100 = growth as untreated, 0 = no growth, -100 = all killed). The settings on record: 10 µM.
In the case of `CC(=O)NCC1=C(C)C=C2C(=O)[C@](C)(O)C3(CC3)C(C)=C21`, the growth is -58.5% (active). Same read-out and setting: next, `Cc1cccc2cc(-c3cc(-c4ccccc4)nc(=S)[nH]3)c(Cl)nc12`: 116%; `CO[C@H]1CSS[C@@H]1Cn1nc(-c2ccc(Oc3ccccc3)cc2)c2c(N)ncnc21`: -1.28% (active); `CNC(=O)c1cc(-c2ccc(NC(=O)Nc3ccc(C)cc3)cc2)nc2cccnc12`: 91.1%. Same read-out and setting: the result for `O=C(Cn1cc(CSc2nnc3oc4ccccc4n23)nn1)Nc1cccc(Cl)c1` reads 54.3%; that for `O=C(Nc1cc(Cl)cc(Cl)c1)Nc1cc(Cl)cc(Cl)c1`, -15.8% (active); that for `C=CC(=O)Nc1ccc(C(=O)/C=C/c2ccc(N(C)CCF)cc2)c(O)c1`, 3.61% (active).

Turning to `CC(=C(c1ccc(OCCN2CCCCCC2)cc1)c1ccc(OCCN2CCCCCC2)cc1)c1ccc(Cl)cc1`, the growth was -100% (active).

As to `Cc1ccc(C(C)C)cc1NC(=O)c1ccccc1O`, the growth is 44.5%. The same measure, in the same setting: next, `C=CC(=O)Nc1nc(-c2cccc(NS(=O)(=O)c3cccc4c(N(C)C)cccc34)c2)cs1`: 47.4%; `CC(C)NC(=O)c1cc(-c2ccc(NC(=O)Nc3ccc(N4CCN(C)CC4)c(C(F)(F)F)c3)cc2)nc2cccnc12`: -93.1% (active). The same measure, in the same setting: next, `COc1ccc2[nH]c(=O)c(CSc3nccc(-c4ccc(Cl)cc4)n3)cc2c1`: 42.1%; `O=C1Nc2cc(Cl)ccc2/C1=C/c1ccc(OCc2ccc(Br)cc2F)cc1`: -20.3% (active); `O=C(N/N=C/c1ccc(B(O)O)o1)c1[nH]c2ccc(Br)cc2c1-c1ccccc1`: 25.5%.

In the case of `CCCS(=O)(=O)c1oc(-c2ccc(F)cc2)nc1S(=O)(=O)c1ccc(F)cc1`, the growth was 83.3%.

The next experiment concerns IGROV1 ovarian. The experiment is described as above. The note with it: 10 µM.
`Nc1nc(-c2ccccc2)cc(-c2cc3ccccc3nc2Cl)n1`: the growth was 97.9%. Consider `O=C(Cn1cc(CSc2nnc3oc4ccccc4n23)nn1)Nc1ccc(Br)cc1`, for which the growth was 75%. With `O=c1oc2ccc(-c3ccc(F)cc3F)cc2c(=O)n1-c1ccc(F)c(Cl)c1`, the growth is 13%. On the same count and under the same terms, next, `CN1CCN(c2ccc(Nc3nc(NCCCNC(=O)c4ccc(F)cc4)c4sccc4n3)cc2)CC1`: 77.8%; `CO[C@@H]1CSS[C@H]1Cn1nc(-c2ccc(Oc3ccccc3)cc2)c2c(N)ncnc21`: 80.4%. On the same count and under the same terms, the result for `CC(=O)Nc1ccc(-n2cnc3cc(-c4ccc(O)cc4)ccc32)cc1C` reads 80.2%. Take `COC(=O)CC1CC1C1Cc2c(nc(N(C)S(C)(=O)=O)nc2C(C)C)-c2ccc(F)cc21` (stereo not given): the growth was 81.4%. On the same count and under the same terms, the result for `CC(=O)Nc1nc(-c2ccc(N3CCN(C)CC3)c(NS(=O)(=O)c3ccc(C(F)(F)F)cc3)c2)cs1` reads 47.5%; that for `Cc1ccc(-c2ccc(SCC(=O)Nc3ccc(Cl)c(C(F)(F)F)c3)nn2)cc1`, 30.1%. Same read-out and setting: the result for `c1ccc(C(=C(c2ccc(OCCN3CCCCC3)cc2)c2ccc(OCCN3CCCCC3)cc2)C2CCCC2)cc1` reads -85.8% (active). Still for that read-out and setting: the result for `O=C(O)CCCCCCCCCCN1C(=O)/C(=C/c2cnc(-c3ccccc3)s2)SC1=S` reads 95%; that for `CCN(CC)CCOc1ccc(C(=C(C)c2ccccc2)c2ccc(OCCN(CC)CC)cc2)cc1`, 34%. For the compound `Cc1ccc(C(=O)Nc2ccc(-n3c(C)nc4c(cnn4-c4ccccc4)c3=O)cc2)cc1`, the growth was 71.6%. On the same count and under the same terms, the result for `COc1ccc2[nH]c(O)c(N=NC(=O)COc3ccc(NC(=O)Nc4ccc(Cl)c(Cl)c4)cc3)c2c1` reads -4.72% (active).

As to `O=C1NC(=NC23CC4CC(CC(C4)C2)C3)N/C1=C\c1ccc2ncccc2n1`, the growth is -6.63% (active).

For the compound `COC(=O)C(Cc1ccc(O)c(O)c1)NC(=O)C(CSC/C=C(\C)CCCC(C)CCCC(C)CCCC(C)C)NC(C)=O` (stereo not given), the growth is 17.4%. The same measure, in the same setting: the result for `O=C(Nc1ccncc1)c1ccc(-n2c(=O)[nH]c3ccccc3c2=O)cc1` reads 107%; that for `CCCCCc1ccc(S(=O)(=O)N(C(C)=O)c2cc(-c3csc(N(C)C(C)=O)n3)ccc2N2CCN(C)CC2)cc1`, 68.2%. For the compound `COc1ccc(-c2ccc(/C=N/NC(=O)c3[nH]c4ccc(Br)cc4c3-c3ccccc3)s2)cc1`, the growth is 110%. The same measure, in the same setting: the result for `CC(C)CCSc1nc(NC2CC2)c(C#N)c(-c2ccc(C(C)C)cc2)n1` reads 113%; that for `O=C(Nc1nc2ccc([N+](=O)[O-])cc2s1)Nc1ccccc1I`, 19.7%. On the same count and under the same terms, the result for `Cc1ccc(CSc2nc(Cl)c(C#N)c(-c3ccc(F)cc3)n2)cc1` reads 95.8%; that for `CCN1CCN(c2ccc(NC(=O)Nc3ccc(-c4cc(C(=O)NC)c5ncccc5n4)cc3)cc2C(F)(F)F)CC1`, -98.2% (active). On the same count and under the same terms, the result for `COc1ccccc1NCc1ccc(CO)n1-c1ccc(C)cc1` reads 91.5%; that for `CCCCCCCCCCCCCCCCCCCC(=O)NCCc1c[nH]c2ccc(OC(=O)NOCCOCCOCCOCCOCCOCCOCCOCCOCCOCCOCCOCCOCCOCCOCCOCCOCCOCCOCCOCCOCCOCCOC)cc12`, 18.9%. Consider `CC(=O)NCC1=C(C)C=C2C(=O)[C@](C)(O)C3(CC3)C(C)=C21`, for which the growth is -39.3% (active). Turning to `Cc1cccc2cc(-c3cc(-c4ccccc4)nc(=S)[nH]3)c(Cl)nc12`, the growth was 93.1%.

Regarding `CO[C@H]1CSS[C@@H]1Cn1nc(-c2ccc(Oc3ccccc3)cc2)c2c(N)ncnc21`, the growth is 29.4%.

With `CNC(=O)c1cc(-c2ccc(NC(=O)Nc3ccc(C)cc3)cc2)nc2cccnc12`, the growth was 92.8%. The same measure, in the same setting: next, `O=C(Cn1cc(CSc2nnc3oc4ccccc4n23)nn1)Nc1cccc(Cl)c1`: 78.7%. Still for that read-out and setting: the result for `O=C(Nc1cc(Cl)cc(Cl)c1)Nc1cc(Cl)cc(Cl)c1` reads 7.38% (active); that for `C=CC(=O)Nc1ccc(C(=O)/C=C/c2ccc(N(C)CCF)cc2)c(O)c1`, -53.5% (active); that for `CC(=C(c1ccc(OCCN2CCCCCC2)cc1)c1ccc(OCCN2CCCCCC2)cc1)c1ccc(Cl)cc1`, -94.1% (active).

Take `Cc1ccc(C(C)C)cc1NC(=O)c1ccccc1O`: the growth is 54.3%. On the same count and under the same terms, the result for `C=CC(=O)Nc1nc(-c2cccc(NS(=O)(=O)c3cccc4c(N(C)C)cccc34)c2)cs1` reads -74.1% (active).

For `CC(C)NC(=O)c1cc(-c2ccc(NC(=O)Nc3ccc(N4CCN(C)CC4)c(C(F)(F)F)c3)cc2)nc2cccnc12`, the growth is -86.9% (active). In the case of `COc1ccc2[nH]c(=O)c(CSc3nccc(-c4ccc(Cl)cc4)n3)cc2c1`, the growth is 60.9%.

As for `O=C1Nc2cc(Cl)ccc2/C1=C/c1ccc(OCc2ccc(Br)cc2F)cc1`, the growth is -41.9% (active).

On to `O=C(N/N=C/c1ccc(B(O)O)o1)c1[nH]c2ccc(Br)cc2c1-c1ccccc1`, for which the growth is 51.8%.

As for `CCCS(=O)(=O)c1oc(-c2ccc(F)cc2)nc1S(=O)(=O)c1ccc(F)cc1`, the growth was 74.9%.
